# Compound activity as filed in PubChem BioAssay.
# In the library only some 8.9% were active in any assay of this set; here they are far more common.
# HPGD block – inhibitors of human 15-hydroxyprostaglandin dehydrogenase (HPGD); actives 4.3% (n = 150,000); P15428; Potency, µM, for inactives: at the highest dose activity change, negative = inhibition, hits mostly inhibitors; purified HPGD, NADH fluorescence kinetic, PGE2 substrate; active = well fitted inhibition curve with a large enough effect, not every such curve was filed as active; inconclusive = small, poorly fitted or top-dose-only effect, or another doubt; inactive = no such curve, though single readings can be large or run the other way; note: potency is the fitted concentration of half-maximal effect
# Target sequence (P15428 whole entry, looked up): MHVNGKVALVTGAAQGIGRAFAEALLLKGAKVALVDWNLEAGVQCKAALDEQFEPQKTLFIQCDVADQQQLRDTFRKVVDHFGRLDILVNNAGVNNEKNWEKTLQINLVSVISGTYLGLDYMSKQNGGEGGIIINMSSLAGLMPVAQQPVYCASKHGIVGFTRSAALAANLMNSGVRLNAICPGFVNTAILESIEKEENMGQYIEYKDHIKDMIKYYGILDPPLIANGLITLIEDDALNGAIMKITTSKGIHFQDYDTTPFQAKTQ
#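 NADH formation kinetics: reaction with 30 uM PGE2 and 1 mM NAD+ (final), 20 nM enzyme, Tris-HCl pH 8 with Tween 20, after 15 min compound preincubation at room temperature. Fluorescence change, last versus first of five reads.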
# IMPase Li cell – IMPase inhibition in cells with lithium potentiation. AID 1457. CHO-M1 cells, IP1 TR-FRET (IP-One), carbachol + lithium. Potency, µM (doses to about 59.4 µM), for inactives: top-dose activity, negative = IMPase inhibition, most hits filed as inhibitors. actives 0.35% (n = 210,000);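 note: IP1 builds up when IMPase is blocked and the TR-FRET signal falls; potency is the fitted concentration of half-maximal effect; plate controls were basal vehicle for no effect and high inhibitor control for full effect; nearly all actives have a fitted effect of over 50% in size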
#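 Test compounds were applied to CHO-M1 cells previously cultured for 16–30 h at 2000 per well. A small lithium amount accompanied them; after 30 min at 37C, IP1 was quantified by TR-FRET.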
# IMPase cell inh – cell-permeable inhibitors of inositol monophosphatase (IMPase). P97697. CHO-M1 cells, IP1 accumulation, HTRF TR-FRET ratio. inhibition (IP1 accumulation), % at 46.1 µM. 120,000 tested, under 10 active. AID 901; active = well fitted curve in the direction sought with a large enough effect in the signal ratio, not every such curve was filed as active; inconclusive = small, poorly fitted or top-dose-only effect, or a change in a side signal; inactive = no such curve, though single readings can be large or run the other way; the % refers to the signal ratio;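 note: cells stimulated with carbachol in lithium chloride buffer; plate controls were DMSO basal wells for no effect and reference inhibitor wells for full effect; higher means more IMPase inhibition seen as more IP1 and lower FRET ratio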
#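 CHO-M1, 2000 cells/well, cultured 16–30 h; cpd up to 46 uM; carbachol (50 uM solution, stimulation buffer w/ 50 mM LiCl, pH 7.4), 30 min 37C; IP-One TR-FRET, 10 min RT; Ex 320/Em 665, 620; Hill-fit AC50.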
# ALDH1A1 block – blocks purified human ALDH1A1 activity | P00352 | Purified ALDH1A1, NADH fluorescence, propionaldehyde substrate | Potency, µM (top dose mostly 75.3 µM), for the others: at the highest dose activity, negative = inhibition, most hits filed as inhibitors | actives 7.3% (n = 220,000) | AID 1030; active = well fitted inhibition curve with a large enough effect, not every such curve was filed as active; inconclusive = small, poorly fitted or top-dose-only effect, or another doubt; inactive = no such curve, though single readings can be large or run the other way;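 note: potency is the fitted concentration of half-maximal effect; plate controls were no enzyme wells and a reference inhibitor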
# Target sequence (P00352 whole entry, looked up): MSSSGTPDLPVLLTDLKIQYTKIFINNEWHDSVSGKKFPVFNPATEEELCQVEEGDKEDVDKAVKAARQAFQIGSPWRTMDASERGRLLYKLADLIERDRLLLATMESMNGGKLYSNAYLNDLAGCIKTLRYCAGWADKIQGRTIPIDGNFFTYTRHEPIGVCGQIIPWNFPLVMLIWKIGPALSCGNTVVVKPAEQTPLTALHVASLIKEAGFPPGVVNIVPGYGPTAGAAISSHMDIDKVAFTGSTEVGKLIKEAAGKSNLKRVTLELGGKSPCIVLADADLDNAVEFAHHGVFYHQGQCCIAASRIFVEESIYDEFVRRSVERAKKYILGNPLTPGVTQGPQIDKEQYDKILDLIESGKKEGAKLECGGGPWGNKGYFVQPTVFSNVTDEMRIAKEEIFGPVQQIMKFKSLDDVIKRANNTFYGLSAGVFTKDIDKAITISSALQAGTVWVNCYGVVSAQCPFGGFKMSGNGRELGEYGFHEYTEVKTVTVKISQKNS
# NPSR antagonist – neuropeptide S receptor (human) antagonism, cAMP. Q6W5P4. CHO-NPSR cells, cAMP TR-FRET, antagonist mode. Potency, µM (titrated, usually from 38.3 µM), without a hit: top-dose activity change, negative = inhibition, most hits filed as inhibitors. actives 1% (n = 220,000). AID 1461; note: potency is the fitted concentration of half-maximal effect; nearly all actives have a fitted effect of over 50% in size
# ALOX12 inhib – inhibitors of human 12-lipoxygenase (ALOX12); AID 1452; P18054; Potency, µM (highest dose often 57.1 µM), without a hit: top-dose activity change, negative = inhibition, usual class: inhibitors; actives 0.12% (n = 150,000); purified 12-hLO, xylenol orange hydroperoxide absorbance; note: potency is the fitted concentration of half-maximal effect; nearly all actives have a fitted effect of over 55% in size
#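 Hydroperoxide formation by human 12-lipoxygenase from 40 uM arachidonic acid was followed colorimetrically via ferric-xylenol orange complex, using the 573/405 nm absorbance ratio. Enzyme concentration was 150 nM, with 30 min reaction at room temperature.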
# An asterisk follows results filed as active; ? = inconclusive; · = no result given; ! = repeats disagree; [ ] = another dose, or the depositor's remark. Unless noted, calls come from the whole dose curve; as a rule, active = well fitted curve in the direction sought with a large enough effect; inconclusive = small, poorly fitted or top-dose-only effect, or another doubt; inactive = no such curve, though single readings can be large; an effect the other way counts as inactive or inconclusive. Unless noted, % is set by controls: 0 for no effect and ±100 for the full control effect.
SMILES,HPGD block,IMPase Li cell,IMPase cell inh,ALDH1A1 block,NPSR antagonist,ALOX12 inhib
O=C1NC(=O)N(c2ccccc2)C(=O)/C1=C\c1ccccc1[N+](=O)[O-],·,·,·,·,-5%,·
CCC1(C2=NCCN2)Cc2ccccc2O1 (stereo unspecified),-8%,13%,·,5%,?,2%
C=C(C)CSc1nnc([C@@H](N)Cc2c[nH]c3ccccc23)o1,?,5%[38.3 µM],-2,16µM*,-6%[46.1 µM],-12%
COC(=O)[C@@]1(Cc2ccccc2)[C@H]2c3cc(C(=O)N(C)C)n(C)c3C[C@H]2CN1C(=O)c1ccccc1,-3%,4%,·,3%,·,0%
CC(C)CCn1c(N)c(C(=O)OCC2CCCO2)c2nc3ccccc3nc21 (stereo unspecified),?,9%[38.3 µM],-12,?,?,-9%
O=C(c1c[nH]cc1-c1ccccc1)c1cccc2ccccc12,-26%,10%,27,16%,?,-4%
O=c1ccc2cc(OC3OC(CO)C(O)C(O)C3O)c(O)cc2o1 (stereo unspecified),?,10µM*,?,?,·,-2%
CCCCOc1nc2ccccc2c(=O)n1-c1ccccc1,-13%,12%,·,14µM*,-21%,-3%
Oc1ccc(/C=N/NP(=S)(c2ccccc2)c2ccccc2)cc1O,-12%,25%[38.3 µM],3,6%,?,?
O=C1C2CCCN2C(c2cccnc2)N1c1ccc(Cl)c(Cl)c1 (stereo unspecified),-7%,1%[38.3 µM],-2,-4%,21%[46.1 µM],-2%
CCOC(=O)C(O)(c1ccc(NC(=S)NC(=O)c2ccc(Cl)cc2Cl)c(C)c1)C(F)(F)F (stereo unspecified),-23%,10%,·,18µM*,-26%,?
CC(C)NC(C)C(=O)C12CC3CC(CC(C3)C1)C2 (stereo unspecified),-3%,-1%[38.3 µM],7,3%,-7%[46.1 µM],6%
C[C@H]1CCCC(=O)CCC/C=C/c2cc(O)cc(O)c2C(=O)O1,14µM*!,14%[38.3 µM],-3,14µM*,-20%[46.1 µM],-18%
O=C(O)c1ccccc1-c1c2cc(Br)c(=O)cc-2oc2[c]([Hg])c(O)c(Br)cc12,2.2µM*,149%,23[20.6 µM],4.5µM*,·,?
CCCCCCCCCCCCCCCC(=O)OC[C@H](COP(=O)([O-])OCC[N+](C)(C)C)OC(C)=O,-6%,-13%,·,1%,·,3%
Cc1ccc(N2C(=O)NC(=O)/C(=C\c3cc(C)n(-c4sc5c(c4C#N)CCCC5)c3C)C2=O)cc1,10µM*,11%,0,0.79µM*,-11%,-19%
C[C@@H]1CC2(CCCC[N+]2(C)C)C[C@H]1C,·,2%,·,-7%,10%,·
Nc1ccncc1Cl,·,0%,·,8%,4%,·
CC(=O)c1cccc(NC2=NCC(C)S2)c1 (stereo unspecified),14µM*,-10%[38.3 µM],1,-6%,0%[46.1 µM],-4%
CCOP(=O)(OCC)C(c1ccccc1)N(C)C=O (stereo unspecified),·,·,?,18µM*,-7%[46.1 µM],0%
COc1ccccc1CCNCc1cc2c(cc1[N+](=O)[O-])OCO2,-4%,5%[38.3 µM],9,?,-3%[46.1 µM],-8%
O=C(c1cc(S(=O)(=O)N2CCCCC2)ccc1F)N1CCC2(CC1)OCCO2,-5%,14%[38.3 µM],1,?,-6%[46.1 µM],-3%
COc1ccc(OC)c(-n2c(O)c(/C=C3\C(C)=Nc4ccccc43)c(=O)[nH]c2=O)c1,·,·,·,·,-7%,·
COc1ccc(N2C(=O)NC(=O)/C(=C\c3ccc([N+](=O)[O-])s3)C2=O)cc1,·,8%,·,40µM*,-36%,·
Cc1nc2cc(C(=O)N3CCC4(CC3)OCCO4)ccc2n1-c1cccc(F)c1,2.8µM*,-11%[38.3 µM],1,25µM*,-14%[46.1 µM],8%
SMILES,HPGD block,IMPase Li cell,IMPase cell inh,ALDH1A1 block,NPSR antagonist,ALOX12 inhib
O=Cc1cn(Cc2ccccc2F)c2ccccc12,·,7%,·,0.45µM*,17%,·
CCC(C)n1c(O)c(C(c2ccccn2)c2c(O)n(C(C)CC)c(=S)[nH]c2=O)c(=O)[nH]c1=S (stereo unspecified),32µM*,?,-3,7.1µM*,-1%[46.1 µM],?
COC(=O)[C@]1(C)CC[C@@]2(C)CC[C@@]3(C)C4=CCc5c(cc(O)c(O)c5C)[C@]4(C)CC[C@@]3(C)C2C1 (stereo partly specified),28µM*,1%,·,5%,·,-1%
Cc1cnn(C2CCN(C)CC2)c1N,-1%,2%,4,9%,2%[46.1 µM],2%
Cc1ccc(-n2c(O)c(C=NCCN(C)C)c(=O)[nH]c2=O)cc1,-15%,-4%,·,0%,-26%,-2%
COc1ccc(CCNCc2ccccn2)cc1OC,-7%,21%[38.3 µM],-3,-4%,0%[46.1 µM],-5%
COc1ccc(CN2CCN(C(=O)Cc3ccccc3)CC2)c(OC)c1,-2%,1%,·,18µM*,7%,1%
Cc1ccc(OCC(=O)N2CCN(Cc3ccc4c(c3)OCO4)CC2)cc1,·,12%,·,25µM*,3%,·
COc1cc(-c2ccc(=O)[nH]n2)ccc1OC(F)F,20µM*!,6%,4,-8%,-8%[46.1 µM],1%[0.00818 µM]
Cc1ccc(/C=C2\C(=O)NC(=S)N(c3ccccc3F)C2=O)s1,2.2µM*,34%,-11,8.9µM*,5µM*,-28%
CNC(=O)OCCc1n(C)cc[n+]1C,-6%,0%,·,6%,12%,0%
Cc1cc(/C=C2/C(=O)NC(=O)N(c3ccc(Br)cc3)C2=O)c(C)n1C,·,·,·,5%,2%,·
COc1nc2ccccc2c(=O)n1-c1ccc(Cl)cc1,-9%,5%,·,4%,-7%,0%
O=C1C2CCCN2C(c2ccncc2)N1c1ccc(Cl)c(Cl)c1 (stereo unspecified),·,·,-1,20µM*,-14%[46.1 µM],-11%
COCCCOc1ccnc(CS(=O)c2nc3ccccc3[nH]2)c1C (stereo unspecified),?,4%,·,6µM*,·,-10%[0.00818 µM]
CC(C)c1ccc(N2C(=O)NC(=O)/C(=C\C=C\c3ccco3)C2=O)cc1,·,-5%,·,22%,4µM*,·
O=C(c1ccc(N2CCCCC2)c([N+](=O)[O-])c1)N1CCC2(CC1)OCCO2,·,1%,·,?,2%,·
CCOc1cc(C=O)ccc1O,-16%,9%,·,25µM*,·,-1%
Oc1ccc2c3c1O[C@H]1c4oc5ccccc5c4C[C@@]4(O)C(C2)N(CC2CC2)CC[C@]314,·,7%,·,1%,·,·
Cc1ccc(NC(=O)CSc2nnc([C@@H](N)Cc3c[nH]c4ccccc34)o2)c(C)c1,?,16%[38.3 µM],11,25µM*,-9%[46.1 µM],-18%
O=C(O)c1ccccc1Nc1cccc(C(F)(F)F)c1,28µM*!,-1%,-5[20.6 µM],9%,-16%,-12%
O=C(O)c1cccc(Cl)c1,-7%,-2%,·,11%,·,-4%
COc1ccc(/C=C2/C(=O)NC(=S)N(C3CC3)C2=O)cc1CN1C(=O)c2ccccc2C1=O,14µM*,5%,-6,20µM*,-46%,-12%
